Measurements reported in PubChem BioAssay (NCATS).
Inconclusive results are not listed. The source made the active and inactive calls. Calls follow the shape of the dose curve; as a rule, active = well fitted cell-killing curve with a large enough effect; inconclusive = small, poorly fitted or top-dose-only effect, or effect the other way; inactive = no such curve, though single readings can be large or run the other way.

Test: Quantitative High-Throughput drug screen in 47 multiple myeloma cell lines against the NCATS MIPE library collection: RPMI8226_ATCC cell viability assay (AID 1919871); also: nearly all actives have a fitted effect of over 30% in size
Conditions: RPMI8226 myeloma viability, CellTiter-Glo ATP luminescence, 48 h; series mostly up to 45.8 µM; viability (% of control): at the top concentration
Summary of the method: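 Readout: median RLU from CellTiter-Glo after 5 min at room temperature. Preceding step was 48 h drug treatment of 500 cells/well at 37 °C, 5% CO2, with DMSO-only and media-only control wells.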
Potency is read from the fitted curve at half-maximal effect.

Structure (SMILES)	viability (% of control)	Potency
CC1C(=O)OC2C(O)C34C5CC(C(C)(C)C)C36C(OC(=O)C6O)OC4(C(=O)O5)C12O (stereo not drawn)	110% (inactive)	–
C[C@@H](NC(=O)c1ncnc(N)c1Cl)c1ncc(C(=O)Nc2cc(C(F)(F)F)c(Cl)cn2)s1	–	13.2 µM (active)
C[C@@H](O)[C@H]1C(=O)N2C(C(=O)OCOC(=O)C(C)(C)C)=C(SC3CN(C4=NCCS4)C3)[C@H](C)[C@H]12	95.2% (inactive)	–
CN(C)CC[C@H](CSc1ccccc1)Nc1ccc(S(=O)(=O)NC(=O)c2ccc(N3CCN(Cc4ccccc4-c4ccc(Cl)cc4)CC3)cc2)cc1[N+](=O)[O-]	–	4.18 µM (active)
C[C@@H]1C[C@H]2[C@@H]3CCC4=CC(=O)C=C[C@]4(C)[C@@]3(F)[C@@H](O)C[C@]2(C)[C@@]1(O)C(=O)CO	–	0.0166 µM (active)
C[C@]12C=CC(=O)C=C1CC[C@@H]1[C@@H]2[C@@H](O)C[C@@]2(C)[C@@H]1CC[C@]2(O)C(=O)CO	–	0.187 µM (active)
CN1CCN2c3ncccc3Cc3ccccc3C2C1 (stereo not drawn)	102% (inactive)	–
CN1[C@H]2CC[C@H]1CC(OC(=O)c1c[nH]c3ccccc13)C2 (stereo partly drawn)	104% (inactive)	–
Cc1cnc(-c2cc(N3CCN(C(=O)CCS(C)(=O)=O)CC3)ncc2Cl)c(C)c1	125% (inactive)	–
CN[C@@H]1[C@@H](O)[C@@H](O[C@@H]2[C@@H](O)[C@H](O[C@H]3O[C@H](CN)[C@@H](O)[C@H](O)[C@@H]3O)[C@@H](N)C[C@@H]2NC(=O)[C@@H](O)CN)OC[C@]1(C)O	118% (inactive)	–
CN1CCN(c2ncc(-c3cc(Cl)cc(Cl)c3Cl)c(N)n2)CC1	126% (inactive)	–
NC(=O)c1ccc(N(C(N)=O)c2c(F)cccc2F)nc1-c1ccc(F)cc1F	129% (inactive)	–
CCC[C@H](Nc1nc(-c2ccc(NC(=O)NCC)c(OC)c2)ncc1C)c1cccnc1	–	0.0264 µM (active)
NS(=O)(=O)c1cc(Cl)c(Cl)c(S(N)(=O)=O)c1	113% (inactive)	–
CCN(CC)CCCCNc1nc2cc(Cl)c(Cl)cc2nc1-c1ccc(-c2cccs2)s1	–	10.5 µM (active)
CO[C@H]1/C=C\O[C@@]2(C)Oc3c(C)c(O)c4c(O)c(c(C=NN5CCN(C6CCCC6)CC5)c(O)c4c3C2=O)NC(=O)C(C)=CC=C[C@H](C)[C@H](O)[C@@H](C)[C@@H](O)[C@@H](C)[C@H](OC(C)=O)[C@H]1C	–	1.18 µM (active)
CC(=O)NCCC(=O)N[C@@H](CCC(N)=O)C(=O)N[C@@H](CO)C(=O)N[C@@H](CCC(N)=O)C(=O)N[C@@H](CCC(N)=O)C(=O)N[C@H](C(=O)N[C@@H](Cc1ccccc1)C(=O)N[C@]1(C)CCCCCCC=CCCC[C@@](C)(C(=O)N[C@@H](CCC(N)=O)C(=O)N[C@@H](CC(N)=O)C(N)=O)NC(=O)[C@H](CC(C)C)NC(=O)[C@H](CC(C)C)NC(=O)[C@@H](CCCNC(=N)N)NC(=O)[C@H](Cc2c[nH]c3ccccc23)NC(=O)[C@H](CC(C)C)NC(=O)[C@H](CC(N)=O)NC1=O)[C@H](C)O	–	9.35 µM (active)

Structure (SMILES)	viability (% of control)	Potency
CC1(C)[C@H]2CC[C@]3(C)[C@@H](C(=O)C=C4[C@@H]5C[C@@](C)(C(=O)O)CC[C@]5(C)CC[C@]43C)[C@@]2(C)CC[C@@H]1O	115% (inactive)	–
CC[C@H](NC(=O)[C@H](C)NC)C(=O)N1C[C@@H](O)C[C@H]1Cc1c(-c2[nH]c3cc(F)ccc3c2C[C@H]2C[C@H](O)CN2C(=O)[C@H](CC)NC(=O)[C@H](C)NC)[nH]c2cc(F)ccc12	–	1.32 µM (active)
COc1cc(C=CC(=O)O)ccc1O	116% (inactive)	–
Cc1ccccc1-n1c(Cn2nc(-c3cccc(O)c3)c3c(N)ncnc32)nc2cccc(C)c2c1=O	–	13.2 µM (active)
Cc1ccc2c(=O)c3cccc(CC(=O)O)c3oc2c1C	119% (inactive)	–
O=C(NCCCCN1CCOCC1)c1cc2ccccc2o1	115% (inactive)	–
Cc1[nH]c(C=C2C(=O)Nc3ccc(S(=O)(=O)N(C)c4cccc(Cl)c4)cc32)c(C)c1C(=O)N1CCN(C)CC1	–	23.5 µM (active)
N[C@@H](CC(=O)N1CCn2c(nnc2C(F)(F)F)C1)Cc1cc(F)c(F)cc1F	108% (inactive)	–
COc1ccnc(CS(=O)c2nc3ccc(OC(F)F)cc3[nH]2)c1OC (stereo not drawn)	114% (inactive)	–
CN1c2ccccc2C(=O)N2CCc3c([nH]c4ccccc34)C21 (stereo not drawn)	92.4% (inactive)	–
COc1cccc(OC)c1-c1cc(C(=O)NC2(C(=O)O)C3CC4CC(C3)CC2C4)nn1-c1ccnc2cc(Cl)ccc12 (stereo not drawn)	106% (inactive)	–
O=C(NC[C@H](O)CO)c1ccncc1Nc1ccc(I)cc1F	–	0.833 µM (active)
CCOC(=O)N1CCN([N+]([O-])=NOc2cc(ON=[N+]([O-])N3CCN(C(=O)OCC)CC3)c([N+](=O)[O-])cc2[N+](=O)[O-])CC1	–	9.35 µM (active)
COc1ccc(Cn2ccc3ccc(C(=O)NO)cc32)cc1	96% (inactive)	–
O=C(CO)N1CCC(c2[nH]nc(-c3ccc(Cl)cc3)c2-c2ccncn2)CC1	97.7% (inactive)	–
CC1(COc2ccc3c(c2)ncn3-c2ccc3cccc(N4CCC(N)CC4)c3n2)COC1	–	20.9 µM (active)
